Source: PubChem BioAssay AID1159580 (chemical genetic matrix, 2015)
The whole screen tested about 5,500 compounds, of which about 2,000 (36%) were called active. About 18% were inconclusive and are not listed. No stated cut-off is given here; in the data, active means normalized growth mostly below about 0.91 (no sharp cut-off); inconclusive means no clear call, values can overlap the other calls; inactive means mostly above about 0.92. The list shows a part of the results.

Assay: chemical genetic growth profiling, strain panel (AID 1159580);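 further: tested at 20 µM; growth read once vehicle control cultures reached saturation at 30 °C; 1 = growth at the plate median or of vehicle wells; lower values mean less growth of the strain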
Settings: S. cerevisiae deletion strains, growth OD

Measured: normalized growth

C=Cc1c2[nH]c(c1C)Cc1[nH]c(c(C)c1C=C)C=C1N=C(C=c3[nH]c(c(C)c3CCC(=O)O)=C2)C(CCC(=O)O)=C1C
inactive: locus YAL013W, strain DEP1, hits give low values 0.99 | locus YAL040C, strain CLN3, hits give low values 0.989 | locus YCL061C, strain MRC1 (second series), hits give low values 1.01 | locus YDR363W, strain ESC2, hits give low values 1.05 | locus YER002W, strain NOP16, hits give low values 0.987 | locus YGR078C, strain PAC10, hits give low values 1.01 | locus YJR075W, strain HOC1, hits give low values 1.01 | locus YMR307W, strain GAS1, hits give low values 1.01 | locus YNL153C, strain GIM3, hits give low values 0.799 | locus YNL175C, strain NOP13, hits give low values 0.993 | locus YNL197C, strain WHI3, hits give low values 0.972 | locus YNL224C, strain SQS1, hits give low values 1.01 | locus YOR083W, strain WHI5 (second series), hits give low values 1.01
